Our source for the sensor-assay potency score (higher = more potent) values is the OligoGym collection.
Further: reference of the scale not given here.

One assay addresses CMIP. Briefly: pooled miR-30 sensor sort-seq; sequence = guide strand. The following applies: shRNA.
For the sequence TTTTTTGGTCTTGTAACAGGAG, the sensor-assay potency score (higher = more potent) is -0.0686.

TTGCTGAGAAAGGTCCGCGGGT: the sensor-assay potency score (higher = more potent) is -0.793. On the same count and under the same terms, the result for TTGTATTCCAGCATCAAGCACA reads -0.524; that for TTGGAGGGCAGTGTTAGCCTGG, -0.584; that for TTCTCTGAGAGCAGTTTCGAGA, -0.721. On the same count and under the same terms, the figure for TTCGAGGTGAGGATCTTGCTGA is 0.014. On to TTGGGTGTCGTTGTTGTCGATG, for which the sensor-assay potency score (higher = more potent) was -0.39. Take TCGATGACCACCATGGACCGGG: the sensor-assay potency score (higher = more potent) was -0.357.

In turn, TTTTTGGTCTTGTAACAGGAGC returned a sensor-assay potency score (higher = more potent) of -1.29.

The next assay has as its target CMPK1. The description is as above. To be noted: shRNA.
Sequence TATTCTTCTGAGCATTGGCAGC showed a sensor-assay potency score (higher = more potent) of -1.31. On the same count and under the same terms, the result for TACATCTGCCTTCCCATCCATG reads -0.919; that for TTTACCAAACACATTGTGCAAG, -0.707; that for TTGTTTACCAAACACATTGTGC, -0.615.

For the sequence TTAAGTTTTCTCATCTTTCTAC, the sensor-assay potency score (higher = more potent) was 0.568. TTAATAAACACTAAAATGCTCC: the sensor-assay potency score (higher = more potent) was -0.407.

For the sequence TTAGAAGCATCTATTTTCTTGA, the sensor-assay potency score (higher = more potent) was 0.0499. The same measure, in the same setting: the result for TATCTCAACTGGTACAATCTTT reads -0.621; that for TCAACTGGTACAATCTTTCCTT, 0.503; that for ATAAACACTAAAATGCTCCTAA, 0.491. Same read-out and setting: the figure for TACAACTTTGTACAAGTTGTAG is -1.32.
